# In the library only some 31% were active in any assay of this set; here they are far more common.
# CYP2C19 act = human CYP2C19 activators, primary screen, biochemical, luminescence. Cytochrome P450 2C19 (Homo sapiens), P33261. recombinant CYP2C19, luciferin-H EGE luminescence; active compounds read high; 0 = fully inhibited enzyme, 1 = untreated enzyme. activation factor at 5 µM. 96,000 tested, under 10 active;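 active = activation factor of at least 2 at 5 µM in the primary screen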;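 note: 0 = wells with 2.5 mM tranylcypromine and 1 = vehicle-only wells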
# PLAP act = PLAP enzyme activators, biochemical, luminescence, HTS; purified PLAP enzyme, luminescent substrate read-out; active compounds read high; activation fold at 20 µM; actives 1.2% (n = 96,000); AID 696, 2007; in the data active = activation fold above about 2
# CYP2C19 inh = blockers of cytochrome P450 2C19 activity – biochemical, luminescence, ADME assay, primary screen; inhibition, % at 5 µM; CYP2C19 Supersomes, luciferin-H EGE luminescence, 30 min; actives 21% (n = 96,000);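 active = CYP2C19 inhibition above a set limit at 5 µM in the primary screen, cut at about 50% in these data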;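 note: plate controls were negative control wells for no effect and 2.5 mM tranylcypromine positive control for full effect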
# CYP2C9 activ = human CYP2C9 activators, primary screen, biochemical, luminescence; AID 1024, 2008; activation factor at 5 µM; actives 1.4% (n = 96,000); recombinant CYP2C9, luciferin-H conversion; active compounds read high; factor 1 = untreated enzyme, 0 = blocked;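 active = activation factor of 2 or more for CYP2C9 at a 5 µM dose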;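 note: 0 = sulfaphenazole-blocked wells and 1 = vehicle-only wells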
# Target sequence (P11712 whole entry, looked up): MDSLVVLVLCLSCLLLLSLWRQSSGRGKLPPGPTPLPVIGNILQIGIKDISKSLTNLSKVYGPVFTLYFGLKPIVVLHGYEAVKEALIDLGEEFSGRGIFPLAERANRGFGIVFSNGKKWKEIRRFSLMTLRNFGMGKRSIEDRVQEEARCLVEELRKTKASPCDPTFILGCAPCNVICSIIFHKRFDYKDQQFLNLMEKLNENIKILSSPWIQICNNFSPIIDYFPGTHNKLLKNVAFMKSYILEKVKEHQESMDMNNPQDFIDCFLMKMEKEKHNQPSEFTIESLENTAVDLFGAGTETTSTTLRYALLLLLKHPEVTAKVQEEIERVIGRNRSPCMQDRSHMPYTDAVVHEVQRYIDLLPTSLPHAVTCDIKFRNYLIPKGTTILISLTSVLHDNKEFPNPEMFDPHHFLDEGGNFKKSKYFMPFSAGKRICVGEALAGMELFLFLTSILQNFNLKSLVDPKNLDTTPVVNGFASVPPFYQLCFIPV
# CYP2C9 inh = blockers of cytochrome P450 2C9 activity – biochemical, luminescence, ADME assay, primary screen; P11712; CYP2C9 Supersomes, luciferin-H conversion; inhibition, % at 5 µM; actives 20% (n = 96,000); AID 777, 2007;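 active = blocking of liver enzyme CYP2C9 beyond about 50% at 5 µM, limit read from the data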
# An asterisk follows results filed as active.
SMILES,CYP2C19 act,PLAP act,CYP2C19 inh,CYP2C9 activ,CYP2C9 inh
COC(=O)C1=C(N)Oc2c(c(=O)oc3ccccc23)C1c1cccnc1 (centres undefined),0.8,0.9,23,0.1,92*
O=C1C2CCCN2C(c2ccncc2)N1c1ccc(Cl)c(Cl)c1 (centres undefined),0.3,1.1,68*,0.1,88*
COc1ccc(OC)c(C2=NOC(C(=O)N3CCC4(CC3)OCCO4)C2)c1 (centres undefined),0.6,1.2,42,1.8,-84
CCCCCc1nc2ccccc2c(=O)n1-c1ccc(Cl)cc1[N+](=O)[O-],1,1,4,0.9,5
O=C1C2CCCN2C(c2ccccc2)N1c1ccccn1 (centres undefined),1,0.9,-2,0.9,8
Cc1cc(OCC(=O)OC(C)C)c2c3c(c(=O)oc2c1)CCCC3,0.9,1.2,6,0.7,28
O=C(c1ccccc1F)c1cn(CC(=O)N2CCCCC2)c2ccccc12,0.2,1,80*,0.7,30
CCCCn1c(O)c(C(CC)=NC(C)c2ccccc2)c(=O)[nH]c1=O (centres undefined),0.3,1.2,71*,0.1,91*
CC(O)(CS(=O)(=O)c1cccc(C(F)(F)F)c1)C(=O)Nc1cccc(C(F)(F)F)c1 (centres undefined),0.5,1.1,51*,1.9,-90
COCCCn1c(N)c(C(=O)NCCC(C)C)c2nc3ccccc3nc21,1,1.3,5,0.7,26
COC(=O)C(O)(c1cn(C)c2ccccc12)C(F)(F)F (centres undefined),0.9,0.9,6,2.8*,-180
O=C(C1CCC(=O)N1Cc1ccccc1Cl)N1CCC2(CC1)OCCO2 (centres undefined),0.9,1,10,0.9,13
CC(C)OCCCNC(=O)c1c(N)n(CC2CCCO2)c2nc3ccccc3nc12 (centres undefined),0.3,1.7,67*,0.2,85*
CCCCC1(CCCC)C(=O)NC(=Nc2cccc(C)c2)NC1=O,0.4,1.1,61*,0.4,60*
FC(F)(F)c1cccc(-n2nnnc2C2(N3CCOCC3)CCCCC2)c1,0.4,1,57*,0.7,26
CC(C)(C)c1nc(N2CCN(C(=O)c3ccco3)CC2)c2nnn(Cc3ccccc3Cl)c2n1,0.4,1.6,62*,0.1,95*
COc1cccc(N2CCN(Cc3cccc(Cl)c3)CC2)c1,0.1,1.5,95*,0.2,79*
CCCCn1c(O)c(C(C)=NCc2cc(OC)cc(OC)c2)c(=O)[nH]c1=O,0.1,1.8,87*,0,98*
O=P(OCC(F)(F)C(F)F)(N1CCOCC1)N1CCOCC1,1,0.8,2,1,-4
CCOc1ccc(C2C(C#N)=C(N)Oc3c2c(=O)oc2ccccc32)cc1 (centres undefined),0.9,1,9,0.2,83*
CCCCn1c(N)c(C(=O)OCC2CCCO2)c2nc3ccccc3nc21 (centres undefined),0.3,1.8,68*,0.3,74*
CCc1nc2ccccc2c(=O)n1-c1ccc2ccccc2c1,0.1,0.8,93*,0.9,12
CCCCn1c(O)c(C(C)=NC(C)c2ccccc2)c(=O)[nH]c1=O (centres undefined),0.5,1,54*,0.2,77*
COc1ccc(CCNCc2ccc(SC)cc2)cc1,0.2,0.8,81*,1,-3
COC(=O)C(C)Oc1cc(C)cc2oc(=O)c3c(c12)CCC3 (centres undefined),0.3,1.1,72*,0.1,92*
SMILES,CYP2C19 act,PLAP act,CYP2C19 inh,CYP2C9 activ,CYP2C9 inh
O=C(CF)NC(Nc1cccc2cccnc12)C(Cl)(Cl)Cl (centres undefined),0.1,0.9,89*,0.6,41
CCCOP(=O)(O)c1c([N+](=O)[O-])cc(C(F)(F)F)cc1[N+](=O)[O-] (tested in a mixture with another compound),0.9,0.9,8,0.8,20
CC(C)(C)NC(=O)Cn1cc(C(=O)c2ccccc2F)c2ccccc21,0.6,0.8,38,0.6,38
COc1ccc(C(CC(=O)N2CCC3(CC2)OCCO3)NS(=O)(=O)c2ccc(F)cc2)cc1 (centres undefined),1,1,1,0.9,7
Cc1ccc(N)c(C(=O)c2ccccc2)c1,0.2,1,85*,1,3
Cc1cc(Cl)ccc1OCC(=O)N1CCN(C)CC1,0.7,1.2,28,1.1,-5
CCCCN=Cc1c(O)n(-c2c(C)cc(C)cc2C)c(=O)[nH]c1=O,0.6,0.8,39,1.1,-15
O=C1c2ccccc2C2(c3ccc(Cl)cc3)NCCN12 (centres undefined),0.7,0.8,30,1,2
Cn1cccc1CNCCc1ccccc1,0.7,1,34,1,3
Cc1[nH]c2ccccc2c1C1=CCNCC1,0.8,1.1,21,0.3,74*
Clc1cnc(Oc2ccc(Oc3ncc(Cl)cc3Cl)cc2)c(Cl)c1,0.9,0.8,5,1.9,-94
Nc1ccc(N2CCN(Cc3ccccc3Cl)CC2)c(Cl)c1,0,1.3,97*,0.1,86*
CCCCn1c(O)c(C(CC)=NCc2cc(OC)cc(OC)c2)c(=O)[nH]c1=O,0.1,1,87*,0.1,94*
Cc1ccc(NC(=O)CN2C(=O)CN=C(c3ccccc3)c3cc(Cl)ccc32)cc1,0.1,1.4,90*,0.2,80*
CCC(=NCc1cccnc1)c1c(O)n(Cc2ccccc2)c(=O)[nH]c1=O,0,1.7,95*,0.3,69*
Cc1ccc(N2C(=O)/C(=C/c3ccc(CN(CCC#N)S(C)(=O)=O)o3)C(=O)NC2=S)cc1,0.9,1.1,11,0.5,47
Cc1sc2ncn(CC(=O)N3CCC4(CC3)OCCO4)c(=O)c2c1C,0.9,1.1,6,0.7,32
COc1cccc(OC)c1C(=O)Nc1nc(N)n(-c2ccccc2)n1,1.2,0.8,-16,0.8,18
COc1ccc(C=C2C(=O)N(C)C(=O)N(C)C2=O)cc1CSc1ccccn1,0.4,0.9,58*,0.8,25
COCCOC(=O)c1c(C)n(C)c2ccc(OC(=O)N(C)C)cc12,0.7,1.8,27,0.5,54*
Cc1ccc(N(C)C(=O)Oc2ccc(C(=O)c3ccc(Cl)cc3)cc2)cc1,0.5,1.2,50*,0.4,60*
COC(=O)C(C)Oc1cc(C)cc2oc(=O)c3c(c12)CCCC3 (centres undefined),0.4,1.1,55*,0.1,92*
CCC(=O)c1cn(Cc2ccc(C#N)cc2)c2ccccc12,0.6,1.1,39,0.6,44
COC(=O)C(O)(c1c(C)[nH]n(-c2ccccc2)c1=O)C(F)(F)F (centres undefined),1,0.9,1,0.5,46

# Screening data from PubChem BioAssay.
